Screening data as filed in PubChem.
RORgamma inh – blocks mouse ROR gamma transcriptional activity; AID 2551; P51450; Potency, µM (doses to about 53.6 µM), inactives show top-dose activity change, negative = inhibition, hits mostly inhibitors; Drosophila S2 Gal4-RORgamma UAS-luciferase reporter, 20 h; 310,000 tested, 5.4% active; also: potency is read from the fitted curve at half-maximal effect; nearly all actives have a fitted effect of over 60% in size
Target sequence (P51450 whole entry, looked up, the tested form may be a part): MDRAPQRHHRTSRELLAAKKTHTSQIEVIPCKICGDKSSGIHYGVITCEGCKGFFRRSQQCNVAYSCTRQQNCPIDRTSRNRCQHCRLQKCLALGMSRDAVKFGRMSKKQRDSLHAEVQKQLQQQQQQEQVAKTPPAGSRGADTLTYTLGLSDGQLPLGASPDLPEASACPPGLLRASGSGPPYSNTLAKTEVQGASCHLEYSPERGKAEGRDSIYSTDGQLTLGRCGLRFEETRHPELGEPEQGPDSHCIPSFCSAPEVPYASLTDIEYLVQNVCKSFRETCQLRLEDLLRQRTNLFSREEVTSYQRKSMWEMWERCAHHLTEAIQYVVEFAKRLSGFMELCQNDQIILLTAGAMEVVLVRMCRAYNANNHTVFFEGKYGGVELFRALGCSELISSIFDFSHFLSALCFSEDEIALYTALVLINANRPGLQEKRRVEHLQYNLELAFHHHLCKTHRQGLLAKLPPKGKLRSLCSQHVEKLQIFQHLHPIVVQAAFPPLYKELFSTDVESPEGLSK
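Drosophila Schneider cells stably carrying a metallothionein-driven Gal4 DBD–ROR gamma fusion and a UAS-Photinus luciferase reporter were exposed to compound for 1 hr, then induced with copper sulfate (700 uM final) for 20 hr at ambient temperature before luminescence reading.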
Gal4-VP16 FLuc – Gal4-VP16 reporter inhibition counter-screen | Drosophila S2 Gal4-VP16 UAS-luciferase, luminescence, 20 h | AID 2546 | Potency, µM (titrated, usually from 53.6 µM), for inactives: at the highest dose activity, negative = inhibition, actives largely listed as inhibitors | 310,000 tested, 3.5% active;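 also: Gal4-VP16 expression switched on by copper sulfate through the metallothionein promoter; potency is read from the fitted curve at half-maximal effect; nearly all actives have a fitted effect of over 50% in size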
DT40 TDP1 no CPT – qHTS for Inhibitors of human tyrosyl-DNA phosphodiesterase 1 (TDP1): qHTS in cells in absence of CPT | DT40 Tdp1-/- hTDP1 cells, no CPT, ATP luminescence, 48 h | Potency, µM (highest dose often 46.2 µM), without a hit: at the highest dose activity change, negative = growth inhibition, hits mostly inhibitors | 420,000 tested, 15% active | AID 686978, 2013; also: potency is read from the fitted curve at half-maximal effect; nearly all actives have a fitted effect of over 55% in size
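Cells were dispensed at 400 per well, compounds added by pin tool, plates incubated ≥48 hr at 37 °C, then CellTiter-Glo added for 30 min at room temperature before luminescence reading. Line: DT40 Tdp1-/- complemented with hTDP1; camptothecin omitted.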
TDP1 cell CPT – DT40-hTDP1 cell growth loss with CPT. Potency, µM (doses to about 46.2 µM), for the others: at the top dose activity change, negative = growth inhibition, hits mostly inhibitors. AID 686979. chicken DT40 Tdp1-/-;hTDP1 cells + 20 nM CPT, ATP luminescence, 48 h. 420,000 tested, 12% active; also: potency is read from the fitted curve at half-maximal effect; nearly all actives have a fitted effect of over 55% in size
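Cell growth measured by CellTiter-Glo luminescence after a minimum 48 h, 37 C compound exposure with 20 nM CPT in Tdp1-knockout DT40 cells stably expressing hTDP1, seeded 400/well; qHTS titration format.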
LDHA inh – inhibitors of human lactate dehydrogenase A. P00338. purified LDHA, NADH/diaphorase-resazurin fluorescence; active compounds read low. activity change, % (values are at about 110 or 230 µM). 480,000 tested, 0.15% active. AID 1347041; in the data active = activity change below about -30%; inconclusive = mostly about -25% to -30%;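 also: plate controls were DMSO wells for no effect and wells without enzyme for full effect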
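Human LDH5 at 2 nM final in Tris HCl pH 7.4 with 0.06 mM NADH and 0.2 mM pyruvate, reacted 5 minutes at room temperature. Remaining NADH coupled via diaphorase/resazurin; resorufin fluorescence read at 0 and 20 minutes, normalized to enzyme-free and DMSO wells.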
IL1B secr inh – inflammasome signaling inhibition, IL-1 beta readout | 360,000 tested, 4.7% active | activity change, % at 57.5 µM | THP-1 LPS/ATP IL-1B secretion, AlphaLISA, 16 h; active compounds read low; in the data active = activity change below about -50%; inconclusive = mostly about -30% to -49%
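Secreted IL-1B measured by AlphaLISA bead assay after 16 h compound exposure of THP-1 cells; compounds (final up to 57.5 uM) added 1 h before LPS (250 ng/mL) and ATP (1.25 mM) stimulation; lower signal means less secretion.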
The depositor's hits bear a star; u = inconclusive; x = not tested or not shown; ! = not active in a repeat; [ ] = dose if it differs, or a comment. The list is not random: actives were taken first. Their share in the collection is about 18%. Unless noted, calls follow the shape of the dose curve; as a rule, active = well fitted curve in the direction sought with a large enough effect; inconclusive = small, poorly fitted or top-dose-only effect, or another doubt; inactive = no such curve, though single readings can be large; an effect the other way counts as inactive or inconclusive. Unless noted, % is scaled to controls: 0 for no effect and ±100 for the full control effect.

SMILES	RORgamma inh	Gal4-VP16 FLuc	DT40 TDP1 no CPT	TDP1 cell CPT	LDHA inh	IL1B secr inh
C/C=C/C1(NCCc2ccccc2)CCCCC1	x	x	x	x	1	x
COc1ccc(-n2c(/C=C/c3ccc(O)cc3)nc3ccccc3c2=O)cc1	9%	-6%	21µM*	23µM*	-6	-54*
COc1cc(=O)n2c(c1C(=O)N(C)Cc1nonc1C)CCN(C(=O)C1C(C)(C)C1(C)C)CC2	x	x	-11%	14%	x	x
CC(=O)c1cn(CC(=O)NCCc2c[nH]c3ccccc23)c2ccccc12	-24%	u	23µM*	16µM*	0	50
O=c1c2ccccc2nc(/C=C/c2cccc3ccccc23)n1-c1ccccc1Cl	x	x	10µM*	12µM*	-4	x
Cc1oc2cc(OCC(=O)N3CCN(C)CC3)ccc2c(=O)c1Oc1ccccc1	x	x	x	x	-12	x
Cc1ccc(/C=N/n2c(-c3ccccc3)csc2=S)cc1	x	x	u	15µM*	x	x
NC[C@H](CC(=O)O)c1ccc(Cl)cc1	5%	-7%	-4%	u	x	x
Cc1ccc([C@H]2C[C@@H](n3cc(C4CC4)nn3)[C@H](O)CN2Cc2cccs2)cc1	x	x	-21%	-29%	-2	3
C[C@@H]1CN([C@@H](C)CO)C(=O)CCCn2nncc2CO[C@@H]1CN(C)C(=O)Oc1ccc2ccccc2c1	x	x	u	-28%	-3	21
O=C1NC(=O)N(c2ccccc2)C(=O)/C1=C\c1ccccc1[N+](=O)[O-]	3%	-5%	-24%	23µM*	-35*	15
CC12CN3CC(C)(C[N+](C)(C3)C1)C2=O	x	x	x	x	0	x
COc1cc2c(cc1OC)[C@@H]1C(=O)c3ccc4c(c3O[C@@H]1CO2)C[C@H](C(C)C)O4	2%	-18%	0.16µM*	0.26µM*	3	u
c1ccc2c(c1)Nc1ccccc1S2	u	-2%	34µM*!	5.3µM*!	-9	4
COc1cc(/C=C/[N+](=O)[O-])ccc1O	4.5µM*	3.2µM*	9.2µM*	8.2µM*	6	-65*
Cc1cccc(-n2c(/C=C/c3ccccn3)nc3ccccc3c2=O)c1	x	x	u	23µM*	-2	-52*
C[C@H](NC(=O)[C@@H](N)Cc1ccc(O)cc1)C(=O)N[C@@H](Cc1ccccc1)C(=O)NCC(=O)N[C@@H](Cc1ccc(O)cc1)C(=O)N1CCC[C@H]1C(=O)N[C@@H](CO)C(N)=O	x	x	3%[4.12 µM]	4%[4.12 µM]	x	x
O=C(Nc1nccs1)C(Cl)(Cl)Cl	u	u	-15%	-2%	-8	-10
Nc1ncnc2c1ccn2[C@@H]1O[C@H](CO)[C@@H](O)[C@H]1O	0.63µM*	1.1µM*	0.15µM*	0.021µM*	-7	-110*
Cc1ccc(NC(=O)C2CCN(C(=O)c3cnn(-c4ccccc4)c3-n3cccc3)CC2)cc1Cl	x	x	13µM*	u	-1	x
Cc1ccc(NC(=O)CN2C(=O)CN=C(c3ccccc3)c3cc(Cl)ccc32)cc1	-14%	-5%	u	u	-7	-66*
CSc1nc2ccccc2c(=O)n1-c1cccnc1	-11%	-2%	-15%	10%	-3	20
O=C(Oc1ccccc1)N1CCC2(CCCN(Cc3ccccc3)C2)CC1	-8%	-6%	u	4%	x	x
COc1ccc(Oc2c(C)oc3cc(OCC(=O)N4CCN(C)CC4)ccc3c2=O)cc1	x	x	x	x	-9	x
O=C(NC(c1cccnc1)C(F)(F)F)c1cnn(-c2nccc(-c3cccs3)n2)c1C1CC1 (stereo unspecified)	x	x	21µM*	u	x	x
SMILES	RORgamma inh	Gal4-VP16 FLuc	DT40 TDP1 no CPT	TDP1 cell CPT	LDHA inh	IL1B secr inh
CN1CCC(OC(=O)Cc2ccccc2)CC1	-1%	-10%	2%	4%	2	13
COC(=O)C1=C(c2ccc(OC(F)(F)F)cc2)C[C@@H]2CC[C@H]1N2C(=O)NC1CCCCC1	x	x	16µM*	u	-21	-14
Cc1cccc(CN2CC=C(c3noc(CCC(=O)Nc4ccc(C)c(F)c4)n3)CC2)c1	x	x	13µM*	16µM*	0	x
O=C(NC1CCCCC1)Oc1cc2oc(=O)sc2cc1Cl	12%	-11%	15µM*	-17%	9	23
N#Cc1cc2c(nc1SCC(=O)Nc1ccc(C(F)(F)F)cc1)C1CCN2CC1	x	x	23µM*	13µM*	-10	x
Cc1cccc(-n2nnnc2C2(N3CCCCC3)CCCCC2)c1	x	x	x	x	1	x
CCCn1c(C)c(C(=O)c2cccc3ccccc23)c2ccccc21	33%	7%	13µM*	27µM*!	-7	-21
COC(=O)C1=C(c2ccc(F)cc2F)C[C@@H]2CC[C@H]1N2C(=O)NC1CCCCC1	x	x	u	u	-2	2
CCCCC/C=C\C/C=C\C/C=C\CCCCC(=O)NCCO	-20%	-7%	x	x	x	x
Cc1ccsc1CNC(C)C(O)c1ccc(O)cc1 (stereo unspecified)	x	x	x	x	-8	x
COC(=O)C1=C(c2cccc3c2S(=O)(=O)c2ccccc2-3)C[C@@H]2CC[C@H]1N2C(=O)N1CCOCC1	x	x	u	23µM*	-6	-8
CCNCC	6%	-4%	x	x	x	x
CCCCNC(=O)CN1C(=O)CN=C(c2ccccc2)c2ccccc21	-15%	-1%	u	-25%	0	-9
